23 compounds from PubChem BioAssay (Tox21) can be followed below.

A short description of assay [1]: qHTS assay to identify small molecule antagonists of the estrogen receptor alpha (ER-alpha) signaling pathway using the BG1 cell line in the presence of 0.1 nM 17-beta-estradiol - cell viability counter screen (AID 1259241). Also: nearly all actives have a fitted effect of over 40% in size. In a few lines:
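In this screen, hormone-deprived VM7Luc4E2 cells were seeded at 4,000 per well, dosed with compound and 0.1 nM estradiol final, and incubated 22 hr at 37C and 5% CO2; fluorogenic live-cell protease signal reported viability.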
(Quantitative high-throughput screening tests each substance at several concentrations.)

The nature of assay [2]: qHTS assay to identify small molecule antagonists of the androgen receptor (AR) signaling pathway using the MDA cell line in the presence of 0.5 nM R1881 - cell viability counter screen (AID 1259242). Also: nearly all actives have a fitted effect of over 45% in size. Also: potency is read from the fitted curve at half-maximal effect. In a few lines: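 Cells seeded at 3,000/well and allowed 5 hr at 37C, 0% CO2 before compound transfer and R1881 (0.5 nM final) addition; 16 hr later, live-cell protease fluorescence indicated cytotoxicity.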

Assay [3] addresses Estrogen receptor (Homo sapiens) (UniProt P03372). The assay is described as follows: qHTS assay to identify small molecule antagonists of the estrogen receptor alpha (ER-alpha) signaling pathway using the BG1 cell line in the presence of 0.1 nM 17-beta-estradiol (AID 1259244). Also: nearly all actives have a fitted effect of over 50% in size. Also: potency is read from the fitted curve at half-maximal effect. In a few lines:
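Luciferase signal from VM7Luc4E2 ERE-reporter cells, co-dosed with test compound and 0.1 nM final 17beta-estradiol for 22 h, read with ONE-Glo.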

The nature of assay [4]: qHTS assay to identify small molecule HDAC inhibitors (AID 1259364).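 Also: wild-type HCT-116 cells with endogenous class I/II HDAC activity; top concentration of the series differs between compounds; nearly all actives have a fitted effect of over 45% in size.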 The method, boiled down:
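HCT-116 wt cells, 1,500/well, overnight attach. Compounds (DMSO) 2 h, 37 °C. HDAC-Glo I/II, 30 min RT. Luminescence.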

A short description of assay [5]: qHTS assay to identify small molecule HDAC inhibitors - cell viability counter screen (AID 1259365). Also: series mostly up to about 92 µM; nearly all actives have a fitted effect of over 50% in size. The method, boiled down: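 Measured quantity is CellTiter-Glo luminescence from wild-type HCT-116 cells after compound incubation of 2hr at 37C, 5% CO2; reagent developed 30min at room temperature.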
Assay [6] in a line: qHTS assay to identify small molecule agonists of the sonic hedgehog signaling (Shh) pathway - cell viability counter screen (AID 1259366). Also: nearly all actives have a fitted effect of over 50% in size. Also: potency is read from the fitted curve at half-maximal effect. The method, boiled down: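 In quantitative high-throughput format, 3T3 Gli1-Luc cells were exposed to compounds for 24hr and multiplexed for viability using CellTiter-Fluor, incubated 1hr at 37C before the fluorescence read.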
Assay [7] in a line: qHTS assay to identify small molecule antagonists of the sonic hedgehog signaling (Shh) pathway - cell viability counter screen (AID 1259367). Also: nearly all actives have a fitted effect of over 55% in size. Also: potency is read from the fitted curve at half-maximal effect. In a few lines: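 Conditioned medium drove Shh signaling in 3T3 Gli1-Luc cells exposed to compounds at 37C and 5% CO2. Viability was determined from CellTiter-Fluor fluorescence, with reagent incubated 1 hr after 23 hr of treatment.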

Assay [8] has as its target Androgen receptor (Homo sapiens) (UniProt P10275). Briefly: qHTS assay to identify small molecule antagonists of the androgen receptor (AR) signaling pathway using the MDA cell line in the presence of 0.5 nM R1881 (AID 1259243). Also: nearly all actives have a fitted effect of over 50% in size. Also: potency is read from the fitted curve at half-maximal effect. In a few lines:
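Luminescence from an AR/GR-responsive MMTV-luciferase construct in MDA-kb2 breast carcinoma cells, read 30 min after ONE-Glo, following 16 hr co-treatment with compounds and 0.5 nM R1881.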

Assay [9] is described as follows: qHTS assay to identify small molecule phospholipidosis (PLD) inducers (AID 1259344; active = well fitted curve in the direction sought with a large enough effect; an effect the other way counts as inactive or inconclusive). The method, boiled down: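 After 4 h attachment on collagen I, HepG2 cells were dosed with compound alongside LipidTOX Red, kept 24 h at 37 C, fixed, and imaged for lamellar phospholipid pits.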
Assay [10] is described as follows: qHTS assay to identify small molecule agonists of the sonic hedgehog signaling (Shh) pathway (AID 1259368; calls by dose curve;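 also: NIH/3T3-derived 3T3Gli1-Luc cells carrying a stable Gli1-driven firefly luciferase reporter; series mostly up to about 92 µM; nearly all actives have a fitted effect of over 15% in size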). The method, boiled down: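 Following a 24 hr incubation with DMSO-dissolved compounds at 37 C, 5% CO2, Gli1-Luc NIH/3T3-derived cells received luciferase reagent for 30 min at room temperature prior to luminescence measurement.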

Several values for one entry are separate records, joined by “and”; a condition that tells them apart may be missing. Equal values may be shown once. Inconclusive results are not listed. Some compounds were tested as several samples or in several runs, with calls that do not always agree. Activity calls are given as the source filed them. Unless noted, calls follow the shape of the dose curve; as a rule, active = well fitted curve in the direction sought with a large enough effect in the repeat runs; inconclusive = weak or mixed curves; inactive = no such curve, though single readings can be large; an effect the other way counts as inactive or inconclusive.
% is scaled to controls: 0 for no effect and ±100 for the full control effect.

Estrogen receptor (Homo sapiens), sequence (P03372 whole entry, looked up): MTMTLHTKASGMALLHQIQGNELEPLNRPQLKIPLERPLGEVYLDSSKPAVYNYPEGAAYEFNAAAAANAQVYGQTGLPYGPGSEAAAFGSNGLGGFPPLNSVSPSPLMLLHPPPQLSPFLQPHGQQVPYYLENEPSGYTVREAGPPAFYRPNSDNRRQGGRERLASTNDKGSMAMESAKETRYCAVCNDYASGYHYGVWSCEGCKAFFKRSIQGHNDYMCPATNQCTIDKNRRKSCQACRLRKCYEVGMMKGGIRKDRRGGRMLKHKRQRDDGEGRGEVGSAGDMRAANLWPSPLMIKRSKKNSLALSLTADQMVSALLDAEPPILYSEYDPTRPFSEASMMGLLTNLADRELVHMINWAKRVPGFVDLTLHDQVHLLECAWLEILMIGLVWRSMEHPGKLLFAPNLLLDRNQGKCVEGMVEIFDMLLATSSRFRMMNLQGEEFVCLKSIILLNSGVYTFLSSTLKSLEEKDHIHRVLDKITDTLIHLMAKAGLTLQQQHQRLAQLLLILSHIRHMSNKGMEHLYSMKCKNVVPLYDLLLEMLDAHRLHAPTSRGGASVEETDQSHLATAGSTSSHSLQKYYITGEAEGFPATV
Androgen receptor (Homo sapiens), sequence (P10275 whole entry, looked up): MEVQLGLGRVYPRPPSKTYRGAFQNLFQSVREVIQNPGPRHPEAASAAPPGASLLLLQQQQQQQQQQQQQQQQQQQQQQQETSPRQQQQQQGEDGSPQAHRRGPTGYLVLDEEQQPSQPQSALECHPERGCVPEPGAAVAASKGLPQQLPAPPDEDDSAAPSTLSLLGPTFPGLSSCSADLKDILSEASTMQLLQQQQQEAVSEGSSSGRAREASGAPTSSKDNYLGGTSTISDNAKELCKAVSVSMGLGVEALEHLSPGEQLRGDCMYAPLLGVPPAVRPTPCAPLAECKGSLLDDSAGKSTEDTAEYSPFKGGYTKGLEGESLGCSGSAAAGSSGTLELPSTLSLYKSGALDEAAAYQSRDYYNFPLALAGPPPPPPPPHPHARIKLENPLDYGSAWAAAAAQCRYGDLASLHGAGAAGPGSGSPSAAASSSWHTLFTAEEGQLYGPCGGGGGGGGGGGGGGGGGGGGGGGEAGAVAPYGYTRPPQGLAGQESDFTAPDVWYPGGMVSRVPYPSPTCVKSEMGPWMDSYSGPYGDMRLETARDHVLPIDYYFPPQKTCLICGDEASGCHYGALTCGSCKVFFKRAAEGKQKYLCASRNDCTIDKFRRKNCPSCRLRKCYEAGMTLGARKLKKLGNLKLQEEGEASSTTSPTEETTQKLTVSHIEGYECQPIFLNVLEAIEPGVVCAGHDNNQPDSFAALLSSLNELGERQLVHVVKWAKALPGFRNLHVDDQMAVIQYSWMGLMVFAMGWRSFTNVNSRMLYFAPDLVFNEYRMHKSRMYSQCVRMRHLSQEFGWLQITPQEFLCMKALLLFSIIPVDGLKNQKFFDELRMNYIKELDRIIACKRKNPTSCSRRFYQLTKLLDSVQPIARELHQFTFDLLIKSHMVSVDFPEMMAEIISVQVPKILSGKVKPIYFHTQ

For the compound `Cc1ccc([N+](=O)[O-])c(C)c1`, the Potency result in [1], in [2], in [4], in assay [6] and in [7] was “inactive” in each case. For the same compound, the Potency in [3] is 6.11 µM (active) and inactive. In assay [5], the result was inactive.

In the case of `CCc1cccc2c3c([nH]c12)C(CC)(CC(=O)O)OCC3` (configuration not stated), the Potency entry in assay [1], in assay [2], in assay [8], in assay [3], in [9] and in assay [4] was “inactive” each time. The Potency result in [6] is “inactive”. Moreover, the compound was classed as inactive in assay [5].

Consider `CC(C)(C)c1cccc(C(C)(C)C)c1O`, for which the Potency result in assay [1], in [2], in assay [3], in [4], in assay [6] and in assay [7] was “inactive” each time. The Potency result in [10] is “inactive”. Further, the result in [5] was inactive.

On to `NCCN`, for which the Potency result in assay [1], in assay [2], in assay [3], in [9], in [4] and in assay [6] was “inactive” in each case. Moreover, the Potency entry in [7] was “inactive”. The result in assay [5] was inactive.

Consider `c1ccc2c(c1)[nH]c1ccccc12`, for which the Potency result in assay [1], in assay [2], in assay [3], in [4], in assay [6] and in assay [7] was “inactive” throughout. For the same compound, the Potency entry in assay [10] is “inactive”. In addition, in assay [8], the Potency was 8.49 µM (active) and 8.63 µM (active). For the same compound, the compound was called inactive in assay [5].

In the case of `CC(=O)Nc1ccc2c(c1)Cc1cc(NC(C)=O)ccc1-2`, the Potency result in [1], in [2], in [3], in assay [4], in assay [6] and in [7] was “inactive” each time. Besides, the compound was called inactive in assay [5].

In the case of `COC(=O)C(C)Oc1ccc(Oc2ncc(C(F)(F)F)cc2Cl)cc1` (configuration not stated), the Potency result in [1], in assay [2], in [3], in assay [4], in assay [6] and in assay [7] was “inactive” in each case. For the same compound, in assay [5], the call was inactive.

Take `CC(=O)Oc1c(C)c(C)c2c(c1C)CC[C@@](C)(CCC[C@H](C)CCC[C@H](C)CCCC(C)C)O2`: the Potency entry in assay [1], in [2], in [3], in [9], in assay [4] and in assay [6] was “inactive” throughout. Further, the Potency result in assay [7] was “inactive”. Besides, the outcome in assay [5] was inactive.

As to `CCC(Cc1c(I)cc(I)c(N)c1I)C(=O)O` (configuration not stated), the Potency result in [1], in assay [2], in assay [3], in assay [9], in [4] and in [6] was “inactive” in each case. In addition, the Potency result in [7] was “inactive”. In addition, the result in [5] was inactive.

As to `CC(=O)[C@@]1(O)CC[C@H]2[C@@H]3C[C@H](C)C4=CC(=O)C=C[C@]4(C)[C@@]3(F)[C@@H](O)C[C@@]21C`, the Potency entry in [1], in [2], in assay [3], in [9], in assay [4] and in assay [6] was “inactive” throughout. Further, the Potency result in [10] is “inactive”. Moreover, the outcome in [5] was inactive.

In the case of `COC(=O)c1ccc(C)cc1`, the Potency result in assay [1], in [2], in [3], in [4], in [6] and in [7] was “inactive” in each case. The Potency result in assay [10] was “inactive”. Moreover, in [5], the compound was classed as inactive.

For the compound `C[C@]12C=CC(=O)C=C1CC[C@H]1[C@@H]3C[C@@H](O)[C@](O)(C(=O)CO)[C@@]3(C)C[C@H](O)[C@@]12F`, the Potency entry in assay [1], in assay [2], in assay [3], in assay [9], in assay [4] and in assay [6] was “inactive” throughout. For the same compound, the Potency result in assay [7] was “inactive”. The result in assay [5] was inactive.

Regarding `O=C(O)c1cc(=O)[nH]c(=O)[nH]1`, the Potency entry in assay [1], in assay [2], in [3], in assay [9], in [4] and in assay [6] was “inactive” in each case. Moreover, the Potency result in [10] was “inactive”. Further, the result in assay [5] was inactive. For the same compound, the Potency entry in [7] was “inactive and 16.8 µM (active)”.

On to `CCCCCCC(C)O` (configuration not stated), for which the Potency entry in assay [1], in assay [2], in assay [3], in assay [4], in assay [6] and in assay [7] was “inactive” in each case. Also, the Potency entry in assay [10] is “inactive”. For the same compound, the compound was classed as inactive in assay [5].

For the compound `C=C1C[C@H]2[C@@H]3C=C(C)C4=CC(=O)CC[C@]4(C)[C@H]3CC[C@]2(C)[C@@]1(OC(C)=O)C(C)=O`, the Potency entry in [1], in [2], in assay [8], in [3], in assay [4] and in [6] was “inactive” throughout. Moreover, the Potency entry in [10] is “inactive”. In addition, in assay [5], the compound was classed as inactive.

`NCCS(=O)(=O)O`: the Potency entry in assay [1], in assay [2], in assay [3], in assay [9], in assay [4] and in assay [6] was “inactive” each time. Moreover, the Potency result in [10] was “inactive”. Also, the compound was called inactive in [5]. For the same compound, the Potency in assay [7] was 22.5 µM (active) and inactive.

For the compound `C=C[C@@]1(C)CC(=O)[C@]2(O)[C@@]3(C)[C@@H](O)CCC(C)(C)[C@@H]3[C@H](O)[C@H](OC(C)=O)[C@@]2(C)O1`, the Potency result in assay [1], in [2], in assay [9] and in [4] was “inactive” throughout. In assay [3], the Potency is 15.4 µM (active) and 7.5 µM (active). Besides, in [5], the outcome was inactive.

On to `O=C1CCc2ccccc2O1`, for which the Potency result in assay [1], in [2], in assay [3], in assay [4], in [6] and in [7] was “inactive” in each case. In [10], the Potency result is “inactive”. Further, in assay [5], the call was inactive.

As to `C1CN(SSN2CCOCC2)CCO1`, the Potency entry in assay [1], in assay [2], in assay [3] and in assay [4] was “inactive” throughout. In addition, the result in [5] was inactive. In addition, the Potency in [6] is 53.9 µM (active) and 48.6 µM (active).

As for `COc1cc([C@H]2Oc3cc([C@H]4Oc5cc(O)cc(O)c5C(=O)[C@@H]4O)ccc3O[C@@H]2CO)ccc1O`, the Potency result in [1], in [2], in assay [3], in assay [9] and in [4] was “inactive” each time. Besides, the result in assay [5] was inactive. For the same compound, the Potency in assay [6] was 24.3 µM (active) and inactive; in [7], 27.2 µM (active) and inactive.

With `O=[Se](O)O`, the Potency result in assay [1], in assay [4] and in assay [6] was “inactive” each time. The Potency in assay [2] was 13.7 µM (active). Also, the viability change, negative = cytotoxic in assay [2] is -4.23% [at 19 µM] (inactive). For the same compound, the activity change, negative = inhibition in assay [3] was -20.4% [at 19 µM] (inactive). Further, the compound was called inactive in assay [5].

`CC(C)=CCO`: the Potency result in [1], in [2], in [3], in [4], in assay [6] and in [7] was “inactive” in each case. In addition, the Potency entry in assay [10] is “inactive”. Further, the compound was called inactive in assay [5].

For the compound `CC1=CC(C)(C)Nc2ccccc21`, the Potency result in assay [1], in assay [2], in assay [3], in [4] and in assay [6] was “inactive” throughout. In addition, the outcome in assay [5] was inactive.
